# Screens (PubChem BioAssay)
# Sampled rows, rich in hits. Any-hit rate of the full collection: about 2.3%.
# GLP1R ag: qHTS of GLP-1 Receptor Agonists; AID 624172, 2012; HEK293 GLP-1R CRE-luciferase, luminescence, 4-6 h; cells express a hypersensitive GLP-1R form; Glucagon-like peptide 1 receptor (Homo sapiens), P43220; Potency, µM (series often up to 45.6 µM), for inactives: top-dose activation, usual class: activators; hit rate 0.007% among 380,000; further: % of control where 0% means no effect
# ALOX12 inh: Primary qHTS assay for inhibitors of human arachidonate 12S-lipoxygenase (ALOX12): Round 2; Polyunsaturated fatty acid lipoxygenase ALOX12 (Homo sapiens), P18054; purified 12hLO, xylenol orange hydroperoxide absorbance; Potency, µM (highest dose often 108 µM), inactives show at the highest dose activity change, negative = inhibition, most hits filed as inhibitors; hit rate 1.1% among 580,000; further: on the % scale 0 is the no-effect control and ±100 the full control effect
#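 Purified human 12hLO (150 nM final) in 25 mM Hepes, 0.01% Triton X-100, pH 7.0 was preincubated 15 min at room temperature with compound. Then 40 uM arachidonic acid was added, 30 min. Hydroperoxide was read by Fe-XO absorbance ratio 573/405 nm.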
# GLS inhibitor: qHTS for Inhibitors of Glutaminase (GLS); AID 624170, 2012; Potency, µM (series often up to 45.5 µM), without a hit: at the top dose activity change, negative = inhibition, hits mostly inhibitors; hit rate 0.21% among 410,000; GLS enzymatic activity, qHTS titration; Glutaminase kidney isoform, mitochondrial (Homo sapiens), O94925; further: on the % scale 0 is the no-effect control and ±100 the full control effect
# Target sequence (O94925 whole entry, looked up, canonical isoform): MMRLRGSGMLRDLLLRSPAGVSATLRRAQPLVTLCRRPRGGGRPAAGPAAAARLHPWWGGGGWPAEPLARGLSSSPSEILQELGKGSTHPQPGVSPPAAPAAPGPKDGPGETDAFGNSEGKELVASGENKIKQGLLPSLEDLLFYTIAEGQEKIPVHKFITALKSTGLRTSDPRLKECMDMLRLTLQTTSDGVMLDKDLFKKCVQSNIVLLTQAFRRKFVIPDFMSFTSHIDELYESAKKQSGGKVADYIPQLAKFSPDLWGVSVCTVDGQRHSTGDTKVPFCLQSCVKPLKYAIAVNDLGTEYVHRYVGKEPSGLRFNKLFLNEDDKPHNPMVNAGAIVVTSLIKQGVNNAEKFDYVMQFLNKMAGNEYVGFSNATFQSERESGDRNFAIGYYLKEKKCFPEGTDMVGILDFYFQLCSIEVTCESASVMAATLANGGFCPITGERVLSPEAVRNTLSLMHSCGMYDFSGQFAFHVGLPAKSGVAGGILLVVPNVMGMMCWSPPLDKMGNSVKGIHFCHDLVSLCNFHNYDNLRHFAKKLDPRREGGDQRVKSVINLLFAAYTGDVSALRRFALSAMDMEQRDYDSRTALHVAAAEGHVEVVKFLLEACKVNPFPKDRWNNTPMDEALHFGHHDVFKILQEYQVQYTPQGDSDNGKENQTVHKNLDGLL
#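 hKGA in 45 mM KH2PO4 pH 8.2, 0.02% Tween-20 with pin-transferred compounds; 1 mM L-glutamine (stock) plus glutamate oxidase/HRP/Amplex Red coupling added. Fluorescence read initially and after 30 min at RT.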
# GLP-1R inv ag: qHTS of GLP-1 Receptor Inverse Agonists (Inhibition Mode); Potency, µM (highest dose often 38.3 µM), for inactives: top-dose activity change, negative = inhibition, actives largely listed as inhibitors; Glucagon-like peptide 1 receptor (Homo sapiens), P43220; HEK293 GLP-1R CRE-luciferase, luminescence, 24 h; GLP-1R form is constitutively active; hit rate 1.6% among 410,000; AID 624417, 2012; further: on the % scale 0 is the no-effect control and ±100 the full control effect; nearly all actives have a fitted effect of over 55% in size
#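 Luminescence readout: a drop in cAMP-driven luciferase signal flags inverse agonism at a constitutively active GLP-1R stably expressed in HEK293. Compound exposure lasted 24 hr at 37 deg C, 5% CO2.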
# Glioma ERSR ind: qHTS for Inducers of the Endoplasmic Reticulum Stress Response (ERSR) in Human Glioma: qHTS; U87-MG GRP78 promoter luciferase reporter, 16 h; hit rate 0.02% among 420,000; Potency, µM, without a hit: at the highest dose activation, actives largely listed as activators; further: series mostly up to about 76 µM; % of control where 0% means no effect; nearly all actives have a fitted effect of over 35% in size
#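 Stably transfected U87-MG human glioma cells carrying a GRP78-based luminescent sensor were seeded at 1000 cells/well, pin-dosed with compounds and incubated 16 h. Luciferase reagent was then added, and end-point luminescence was read after 10 min at room temperature.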
# PTHR1 ag: qHTS for PTHR1 Agonists: Primary Screen; HEK293 GP2 PTHR1 cells, GloSensor cAMP luminescence, 1 h; Potency, µM (doses to about 115 µM), inactives show at the highest dose activation, actives largely listed as activators; hit rate 0.075% among 410,000; further: nearly all actives have a fitted effect of over 55% in size
#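 HEK-293-derived GP2 cells expressing PTHR1 and a GloSensor cAMP reporter, 3,000/well, plated overnight, given luciferin plus IBMX (each 0.5 mM as added) for 1 h at 37 °C, then compound for 1 h at 37 °C. Luminescence was read after 15 min at room temperature.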
# * hit, by the source's call; i = inactive; ? = inconclusive; . = not tested or not shown; [ ] = another dose, or the depositor's remark. The call rests on the fitted dose curve; in most records, active means well fitted curve in the direction sought with a large enough effect; inconclusive means small, poorly fitted or top-dose-only effect, or another doubt; inactive means no such curve, though single readings can be large; an effect the other way counts as inactive or inconclusive. Potency means the concentration at half of the fitted maximal effect.
SMILES,GLP1R ag,ALOX12 inh,GLS inhibitor,GLP-1R inv ag,Glioma ERSR ind,PTHR1 ag
Cc1cc(NC(=O)COC(=O)C2(c3ccccc3)CC2)no1,.,-25%,.,.,.,.
O=C(Cc1ccc(Br)cc1)Nc1cccc(S(=O)(=O)N2CCCCC2)c1,2%,5%,-1%,10µM*,-5%,-51%
CCOc1ccccc1NC(=S)Nc1ccccc1F,-8%,?,13%,-21%,0%,i
COc1cc(/C=N/OCc2ccccc2)ccc1OCc1ccc(C(=O)O)cc1,.,-29%,.,.,.,.
CN(C)c1ccc(N=Nc2nc3ccccc3n2C)cc1,-9%,160%,10%,?,-15%,-39%
Cc1ccccc1C1C2=C(CC(C)(C)CC2=O)OC2=C1C(=O)CC(C)(C)C2,.,-3%,.,.,.,.
COc1ccc(CN2CCN(Cc3cccc(OC)c3OC)CC2)cc1,.,0.45µM*,.,.,.,.
CCOC(=O)Cn1c(=O)c2c3c(sc2n(CCCN(C)C)c1=O)CCC(C)C3 (stereo unspecified),.,38%,.,.,.,.
CC(C)C(=O)Nc1ccc(N2CCN(C(=O)c3cccs3)CC2)cc1,-6%,-22%,78%,-18%,2%,i
CC(C)CCNC(=O)c1cc(-c2ccncc2)cn1C,.,58%,.,.,.,.
Cc1ccccc1CN(C)C(C)C(=O)Nc1ccccc1F (stereo unspecified),14%,5%,3%,8.9µM*,-4%,-33%
COc1ccc(-c2ccc([C@H]3[C@H]4C=CC[C@@H](C)[C@@H]4C(=O)N3Cc3ccccc3)c(F)c2)cc1C,3%,-3%,0%,4.5µM*,-5%,-14%
COc1ccc(C(=O)N2CCC3(CC2)NC(=O)N(c2cccc(F)c2)N3)cc1F,.,2µM*,.,.,.,.
NC(=O)Cc1ccc(Nc2nnc(-c3ccc(O)cc3)c3ccccc23)cc1,-6%,-5%,11µM*,18%,-3%,-10%
COc1cccc(-c2nn3c(CN4CCCCCC4)nnc3s2)c1,.,-28%,.,.,.,.
COc1ccc(CNC(=O)C2(c3ccc(NC(C)=O)cc3)CCC2)cc1,.,4%,.,.,.,.
O=C(O)C(Sc1ccc(F)c(Cl)c1)c1ccccc1 (stereo unspecified),.,-26%,.,.,.,.
C1CCN(c2nc3nonc3nc2N2CCCCC2)CC1,-9%,-7%,-7%,5%,-6%,i
Cc1oc(-c2ccccc2Cl)nc1CS(=O)(=O)CC(=O)NC(C)c1ccccc1 (stereo unspecified),13%,0%,-2%,?,-3%,-10%
COc1ccc2nc(Nc3sc4c(c3C(N)=O)CCCC4)sc2c1,2%,22µM*,-31%,1%,6%,i
Oc1ccccc1-c1nc2ccccc2s1,.,-6%,.,.,.,.
O=C(CC1(O)C(=O)N(CCc2ccccc2)c2ccc(Br)cc21)c1ccccc1 (stereo unspecified),2%,-25%,5%,?,3%,i
Cc1ccccc1C(=O)N(Cc1nc2ccccc2c(=O)[nH]1)C1CCCC1,8%,-2%,-14%,13µM*,1%,-12%
O=C1N/C(=N\N=C\c2ccco2)SC1Cc1ccccc1[N+](=O)[O-] (stereo unspecified),-6%,10%,8%,7.1µM*,1%,-16%
CCc1ccccc1NC(=S)NCCSc1ccc(Cl)cc1,11%,50µM*,6%,7.1µM*,-7%,-28%
SMILES,GLP1R ag,ALOX12 inh,GLS inhibitor,GLP-1R inv ag,Glioma ERSR ind,PTHR1 ag
CCCCCc1ccc(C(=O)C(C)C)cc1,.,-4%,.,.,.,.
CCCCNC(=O)C1=C(N)C(C(=O)Nc2ccc(C)c(S(=O)(=O)N3CCCCC3)c2)SC1=Nc1ccc(C)cc1C (stereo unspecified),-5%,-34%,0%,13µM*,-3%,i
Cc1ccc(NC(=O)c2nn(Cc3ccccc3)c(=O)c3ccccc23)c(Cl)c1,.,2%,.,.,.,.
Cn1nc(C(=O)N2CCC(C(=O)Nc3ccc4c(c3)OCO4)CC2)c2ccccc2c1=O,.,18%,.,.,.,.
O=C1OCC(CC2=C(O)C(=O)OC2)=C1O,-1%,-8%,2%,9%,-4%,-18%
C=CCN1C(=O)COc2ccc(NC(=O)c3cc(=O)c4cccc(C)c4o3)cc21,.,-29%,.,.,.,.
COc1cc(C)cc2oc(=O)c(CC(=O)NCCc3ccccc3)c(C)c12,.,42%,.,.,.,.
Cc1cccc(CN2CCN(Cc3nc(-c4cccs4)oc3C)CC2CCO)n1 (stereo unspecified),.,30%,.,.,.,.
Cc1ccc(SCCOc2ccccc2C=O)cc1,.,-42%,.,.,.,.
COc1cc(C2C(C(=O)c3ccc(C)o3)=C(O)C(=O)N2Cc2ccccc2)ccc1O (stereo unspecified),-2%,?,2%,?,0%,-5%
CCCC(=O)Nc1oc2c(C)cccc2c(=O)c1-c1ccc(OC)c(OC)c1,.,-4%,.,.,.,.
O=C(C1CC1)N1CCc2cc(Br)cc(S(=O)(=O)Nc3ccc(F)c(F)c3)c21,-6%,-1%,-7%,22µM*,-8%,-46%
Cc1[nH]c(C(=O)NOCc2ccccc2)c(C)c1C(=O)OC(C)C,.,4%,.,.,.,.
O=S(=O)(NCc1ccccn1)c1cc(C(F)(F)F)ccc1Cl,-4%,-23%,-4%,-20%,-6%,-6%
CC1CCC(NC(=O)C(=O)Nc2cccc(Cl)c2Cl)CC1 (stereo unspecified),.,-5%,.,.,.,.
CN(C)c1ccc(/C=N/Nc2nc3ccccc3o2)cc1,0%,21%,12%,3.5µM*,-14%,-28%
O=C(CSc1ncccn1)N1CCCc2ccccc21,4%,9%,-6%,28%,5%,i
COc1ccc(C(=O)N(CCc2ccccc2)Cc2ccccc2)c(OC)n1,15%,-2%,0%,5.6µM*,-2%,i
COc1cccc(/C=N/NC(=O)C(C)n2nc(C)c([N+](=O)[O-])c2C)c1O (stereo unspecified),-3%,2%,8%,1.8µM*,4%,i
S=C(NCc1ccco1)Nc1cc(-c2ccccc2)[nH]n1,10%,5µM*,3%,?,4%,-28%
O=C(COc1cc(O)c2c(=O)cc(-c3ccccc3)oc2c1)Nc1cccc(O)c1,.,-36%,.,.,.,.
C/C(=N\Nc1nc2ccccc2s1)c1ccc(Br)s1,13%,-20%,-23%,10µM*,3%,-32%
